Whole data set: some 25,000 sequences, median “ln(normalized median fluorescence intensity)” near 7.1, cut for the highest 2% near 10. The list comes from a sample in which the highest values are over-represented; it also holds similar and randomly drawn sequences.
tested on: PfSIP2 AP2 domain 1 (GST-tagged); test: gcPBM binding intensity (ln(normalized median fluorescence intensity)); higher = stronger DNA binding
Procedure, shortened: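 An Agilent 4 × 180k array carrying primer-extended double-stranded 36-bp intergenic genomic probes and negative controls received GST-tagged P. falciparum DNA-binding domains expressed in E. coli, about 25 μg on average, for 1 h. The binding buffer contained 1× PBS, 1% milk, 0.2 mg/ml BSA, 0.5% salmon testes DNA and 0.03% Triton X-100. Binding intensity is the top Masliner-normalised natural-log median intensity across replicate spots of either probe orientation, read after Alexa488 anti-GST antibody staining and a 488 nm scan.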

Row | Sequence | gcPBM binding intensity (ln)
1 | ATATATTTTTTTTCTTCACACACATGAATTATATAT [CACACA_site9053] | 7.45
2 | TTCTTAAAAGGAAAGGTGCAACTTTATCATTTTCTT | 10.9
3 | TGTTATTAAAATATAGTGCATAATTAACCATTATAA [GTGCAC_site9594] | 8.63
4 | ATATATATATATATAGTGCACATTTATATAATTATT | 10.6
5 | TAATATATAACGTGCACACACACATTTACGTATGAA [CACACA_site1832] | 9.88
6 | AAGATAAAATTATGCACACATACGAATAATTTTAAA [CACACA_site1705] | 7.24
7 | TGTATTAAAAATTTGGTGCAACTTTTACATAATAAT | 10.5
8 | ATATTAAACAAACACACACACATATATATATATATA [CACACA_site3383] | 9.67
9 | ATTTTGATGATGTATGCACACATTGAAAATGAGAAA [CACACA_site2916] | 9.12
10 | GTTTGAATATATCAGGTGCATTTATAATTCATATGA | 10.5
11 | AATAATGAATTGAAATGTACATATTTTTATTAATAC [XGTACX_site8899] | 7.15
12 | ATCTATCATATTTATGCACACAAAAATAATTAATTC [CACACA_site8837] | 7.35
13 | ATGGTTATATTTGAAGTGCAAAAAAAAATATATGTA | 8.55
14 | AAAAAAAATTTAATTGCACACAGGAAAATATAATTT [CACACA_site3810] | 7.01
15 | AAATACTGATTTGGTTGTACATGTGCACTATATAAC [XGTACX_site3795] | 11.4
16 | AAATGAAAAATAAGGAAAAAAAAAAAAAAAAAAAAA [CACACA_negctrl_site1715] | 6.88
17 | TCCTATGATGATGATAGTACATATGAGTTCAAAAAA [XGTACX_site273] | 6.81
18 | AAATAATATATTCTATATAATAAATTATAAATATAA [GTGCAC_negctrl_site558] | 6.58

Row | Sequence | gcPBM binding intensity (ln)
19 | TTGCATATTTCTAATTGTACATTATTTTATTTTATA [XGTACX_site8451] | 6.96
20 | ATATATCATGCCAAGGGTACAAATGTGTAGTTGAAA [XGTACX_site2820] | 7.16
21 | ATTTTATGAAATGTTGCACACAAAAAACAACATGTT [CACACA_site8408] | 7.66
22 | AAAATGAAGAAGTGCACACATATATATATTTATATA [CACACA_site507] | 10.7
23 | ATATAATAACATAACACACACATGTATTTATAGGTG [CACACA_site359] | 6.97
24 | TCTATTAACTGATGTGCATGTTATAACCTAGAAGTA [TGCATGCA_site359] | 7.42
25 | TAATATATGTATTGCACACCTATAACCATTATTTCT [CACACA_site1498] | 7.06
26 | GACACCCATAAATATACACACGCACAACACAAAATA [CACACA_site8944] | 7.67
27 | AAATATAATATATGCACACATACATACAGATATATA [CACACA_site4235] | 7.09
28 | AAACAATTTGGGTGTACACATGATACGTTCGATGAG [CACACA_site5160] | 7.18
29 | GTATATAATTTATGTGCACACACTCCTATTTTTAGC [CACACA_site49] | 8.89
30 | TAATAAATGTTATTAGTGCATAATAGATAATATATT | 8.29
31 | AATAGTCGGGTGCATACACACCTTAAATATAATATA [CACACA_site8271] | 11.3
32 | ATATTTTATGTAAAGGTGCAAAACAACATTAAAAAA | 10.5
33 | TATGCAAGGAACCACACACACACACGGAAATGTATA [CACACA_site6490] | 6.94
34 | TGAACATTATAGAAAAGTACTTAGTTTTTAAAAAGA [XGTACX_site6864] | 7
35 | AAAATGAACAGACACACACACATATTTATATTTATA [CACACA_site7182] | 6.96

Reference: the supplement of paper PMC11417369
